Here are results for 94 compounds from PubChem BioAssay AID2796 (The Scripps Research Institute Molecular Screening Center, 2010).

In all, about 320,000 compounds went through this assay and about 8,000 (2.5%) were called active. Cut-off read from the data, not from the text of the source: active = activation above about 47%; inactive = the rest. The list comes from a sample in which actives are over-represented; it also holds similar structures and randomly drawn compounds.

The target of this test is Aryl hydrocarbon receptor (Homo sapiens) (UniProt P35869). Kind of test: AHR activators, primary screen, cell-based, luminescence, luciferase reporter, human (AID 2796).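 Note: 0% = vehicle wells and 100% = reference agonist.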 The settings on record: AHR-responsive luciferase reporter cells, at 5 µM, active compounds read high. (A reporter such as luciferase makes a cellular process visible.)
Chain of Aryl hydrocarbon receptor (Homo sapiens) (P35869 whole entry, looked up): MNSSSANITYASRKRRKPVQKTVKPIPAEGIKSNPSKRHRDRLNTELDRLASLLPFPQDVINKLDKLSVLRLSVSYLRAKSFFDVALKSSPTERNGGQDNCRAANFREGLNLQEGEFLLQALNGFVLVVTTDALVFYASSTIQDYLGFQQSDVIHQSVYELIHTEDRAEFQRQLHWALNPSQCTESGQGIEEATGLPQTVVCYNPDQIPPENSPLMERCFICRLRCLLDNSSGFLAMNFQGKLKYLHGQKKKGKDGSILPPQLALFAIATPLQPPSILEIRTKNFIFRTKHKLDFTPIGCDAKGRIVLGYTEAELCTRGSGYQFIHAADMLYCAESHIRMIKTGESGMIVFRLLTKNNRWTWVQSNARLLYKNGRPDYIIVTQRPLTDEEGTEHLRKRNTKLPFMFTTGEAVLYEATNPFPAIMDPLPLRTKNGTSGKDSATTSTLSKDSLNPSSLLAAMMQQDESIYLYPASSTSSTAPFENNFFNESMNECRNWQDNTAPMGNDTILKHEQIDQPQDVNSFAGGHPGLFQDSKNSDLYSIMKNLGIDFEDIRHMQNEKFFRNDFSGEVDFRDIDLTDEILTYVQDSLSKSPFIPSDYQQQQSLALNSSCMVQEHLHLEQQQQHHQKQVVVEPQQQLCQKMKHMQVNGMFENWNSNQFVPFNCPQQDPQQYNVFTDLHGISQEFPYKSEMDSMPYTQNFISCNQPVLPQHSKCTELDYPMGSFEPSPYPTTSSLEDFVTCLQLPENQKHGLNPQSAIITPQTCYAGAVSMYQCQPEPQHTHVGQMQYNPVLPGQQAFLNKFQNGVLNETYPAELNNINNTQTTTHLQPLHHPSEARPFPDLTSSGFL
For the compound `COc1ccc(Cc2nnc(SCC(=O)Nc3ccc(C)c(Cl)c3)[nH]c2=O)cc1`, the activation was -0.12% (inactive).
In the case of `CC(C)C(NC(=O)c1cccc(S(=O)(=O)N2CCOCC2)c1)C(=O)NCCc1ccccn1` (centres undefined), the activation is -6.5% (inactive).
The same measure for `O=c1oc(-c2ccco2)nc2sc3c(c12)CCCCC3`: 5.12% (inactive).
On to `COc1ccc2sc(-c3ccc(N(C)C)cc3)c(-c3ccc4cc[nH]c4c3)c2c1`, for which the activation is 22.1% (inactive).
With `Cc1nn(Cc2ccccc2)c(C)c1C(=O)NCCCN1CCCC1=O` the figure was 2.56% (inactive); with `CCn1c2ccccc2c2cc(NC(=O)CNC)ccc21`, 44.7% (inactive).
The same measure for `COc1ccc2oc(N)c(C=O)c(=O)c2c1`: -1.38% (inactive); for `O=C1/C(=C/c2ccc3c(c2)OCO3)CCC/C1=C\c1ccc2c(c1)OCO2`: 72.7% (active); for `COc1ccccc1C(=O)Nc1ccc(NC(=O)c2ccco2)c(C)c1`: 40.4% (inactive).
Regarding `CC[C@@]12C(=O)N(c3ccccc3)C(=O)N1[C@H](c1ccc(Br)cc1)[C@@H]1C(=O)N(C(C)(C)C)C(=O)[C@@H]12`, the activation was -0.76% (inactive).
Consider `Cc1c(C(=O)OCC(=O)N2CCCC2=O)oc2ccccc12`, for which the activation is 1.38% (inactive).
With `Cc1ccc(-c2nc(-c3ccncc3)no2)c(C)c1` the figure was 3.29% (inactive); with `Cc1ccc(-n2[nH]c(C)c(/C=N/NC(=O)c3cccc([N+](=O)[O-])c3)c2=O)cc1C`, 15.9% (inactive).
For the compound `CC1(C)CC(CCC(=O)Nc2ccccc2Cl)C(=O)O1` (centres undefined), the activation is -0.84% (inactive).
For the compound `CCN(CC)S(=O)(=O)c1cccc(-c2n[nH]c(=S)n2/N=C/c2ccc(C(=O)OC)cc2)c1`, the activation was 5.2% (inactive).
Consider `COc1cccc(NC(=O)CC(c2ccc(OC(C)C)cc2)c2ccccc2OC)c1` (centres undefined), for which the activation was -0.21% (inactive).
In the case of `O=C(Cn1cnc2c(OCc3ccccc3)ncnc21)NCCCn1ccnc1`, the activation is -1.22% (inactive).
For `CCOC(=O)N1CCN(C(=O)c2ccc3nc4cc(Cl)ccc4c(=O)n3c2)CC1`, the activation is 5.36% (inactive).
In the case of `COc1ccc(S(=O)(=O)NC(C)C(=O)NCc2ccncc2)cc1Cl` (centres undefined), the activation is -0.4% (inactive).
The same measure for `Nc1nnn(CC(=O)N/N=C/c2ccccc2)n1`: 0.68% (inactive); for `O=C(Nc1cccnc1)c1cc([N+](=O)[O-])ccc1Cl`: 0.88% (inactive); for `Cc1ccc(NC(=O)Nc2cccnc2)cc1`: 83.7% (active).
Regarding `Cc1cc(NC(=O)CCC(=O)N(CC(=O)NCC2CCCO2)c2ccccc2)no1` (centres undefined), the activation was -0.82% (inactive).
Consider `Cc1ccc2nc(SCC(=O)NC3CCCC3)[nH]c2c1`, for which the activation is 42.2% (inactive).
For the compound `O=S(=O)(O)c1nc2ccccc2n1Cc1ccc(Cl)cc1Cl`, the activation was 3.2% (inactive).
Consider `COc1cc(C(=O)Nc2nccs2)cc(OC)c1OC`, for which the activation is 51.3% (active).
With `O=C(Nc1cccc2c1N(C(=O)c1ccco1)CCC2)c1ccco1`, the activation was 2.88% (inactive).
With `COc1ccc(C(=O)N/N=C(\C)CC(=O)Nc2ccc(Cl)cn2)cc1`, the activation was 13.8% (inactive).
On to `O=C(CCNS(=O)(=O)c1ccccc1C(F)(F)F)NCc1ccc2c(c1)OCO2`, for which the activation is 4.67% (inactive).
With `CCc1noc(C)c1C(=O)Nc1nc(-c2ccccc2)cs1` the figure was 55.4% (active); with `Cn1nccc1NC(=O)Nc1ccc(OC(F)(F)F)cc1`, 3.12% (inactive).
Consider `COCCSc1nnc(NC(=O)c2cc(OC)c(OC)cc2[N+](=O)[O-])s1`, for which the activation was 1.43% (inactive).
On to `CC(C)c1ccc(C2C(C#N)=C(N)Oc3c2oc(CO)cc3=O)cc1` (centres undefined), for which the activation was 1.15% (inactive).
With `COc1ccc(CC(=O)Nc2nc(-c3ccc(F)c(F)c3)cs2)cc1OC` the figure was -6.95% (inactive); with `COc1ccccc1Nc1ncnc2c1oc1ccccc12`, 86.1% (active); with `Cc1ccc(C(=O)Nc2ccccc2-c2ccccc2)cc1S(=O)(=O)Nc1ccccc1`, 2.25% (inactive).
With `CN(C)c1ccnc2sc(C(=O)c3ccccc3)c(N)c12` the figure was 15.9% (inactive); with `COc1ccc2ccn(C)c2c1`, 5.22% (inactive); with `CCn1c(NC(=O)c2nn(C)cc2Br)nc2ccccc21`, 122% (active).
With `Cc1nn(-c2ccccc2)c(=O)c2noc(C)c12` the figure was -0.28% (inactive); with `O=C(CCc1c[nH]c2ccccc12)NCCOc1ccccc1`, 2.6% (inactive).
Turning to `Nc1nnnn1/N=C/c1cccc(Br)c1`, the activation is 0.74% (inactive).
The same measure for `O=C(CN1C(=O)NC2(CCOc3ccccc32)C1=O)NCc1ccc(F)cc1` (centres undefined): 0.77% (inactive); for `FC(F)(F)C1CCCN(c2nsc3ccccc23)C1` (centres undefined): 16.6% (inactive).
The same measure for `CCCc1cc(=O)oc2c(C)c(OCC(=O)NCc3ccccn3)ccc12`: 65.7% (active); for `O=C(COC(=O)c1n[nH]c2ccccc12)Nc1ccccc1Br`: 53.9% (active); for `C=CCN1C2CCCC1CC(NC(=S)Nc1cccc(OC)c1)C2` (centres undefined): -0.24% (inactive).
With `COc1ccc(C(=O)NCC(=O)N/N=C/c2ccc([N+](=O)[O-])s2)cc1OC` the figure was -1.7% (inactive); with `COc1ccc(C)cc1Nc1nc(C)nc2c1oc1ccccc12`, 13.4% (inactive); with `COc1cc(NC(=O)c2cc([N+](=O)[O-])ccc2Br)ccc1NC(=O)c1ccco1`, -4.72% (inactive).
In the case of `O=C(Nc1ccc(C(=O)O)cc1)/C(=C\c1ccccc1)NC(=O)c1ccc(Br)cc1`, the activation was -2.04% (inactive).
For `COc1ccc(CCNC(=O)COC(=O)c2ncc(Cl)c(Cl)c2Cl)cc1OC`, the activation was -0.83% (inactive).
The same measure for `O=C(CSc1ccccn1)Nc1nc2c(ccc3ccccc32)s1`: 96.3% (active).
The same measure for `CC(=O)Nc1ccc(S(=O)(=O)NCCC(=O)N2CCN(c3ccccc3Cl)CC2)cc1`: 0.74% (inactive); for `Cc1cc(C(=O)NNC(=O)CCC2CCCCC2)c(C)o1`: 1.65% (inactive).
With `Fc1ccccc1/C=N/n1c(-c2cccnc2)n[nH]c1=S`, the activation is 5.29% (inactive).
The same measure for `COC(=O)c1[nH]c2ccccc2c1NC(=O)CN1CCCc2ccccc21`: 74.4% (active); for `O=C(CN1CCN(S(=O)(=O)c2ccc(Cl)s2)CC1)NCc1ccc(Cl)cc1`: -0.6% (inactive); for `O=C(Cc1ccc([N+](=O)[O-])cc1)Nc1ccc(C(=O)N2CCOCC2)cc1`: 0.42% (inactive).
With `Cc1ccc(NC(=O)NNC(=O)c2sccc2-n2cccc2)cc1` the figure was 85.8% (active); with `COc1ccc2[nH]c(C(=O)Nc3ccccc3Cl)cc2c1`, 21% (inactive).
As to `CSc1ccc(C#N)cc1NC(=O)c1cccc(Cl)c1`, the activation is 58.8% (active).
Turning to `Fc1ccc2[nH]c3c(N4CCSCC4)ncnc3c2c1`, the activation was 58.6% (active).
For the compound `O=C(COC(=O)c1ccc([N+](=O)[O-])o1)NC12CC3CC(CC(C3)C1)C2`, the activation was 0.67% (inactive).
The same measure for `CC(C)CCN1CCN(Cc2ccc(C(F)(F)F)cc2)CC1CCO` (centres undefined): 1.42% (inactive); for `CCOc1ccc(NC(=O)[C@H](C)NC(=O)C2CC(=O)N(c3ccc(OC)cc3)C2)cc1` (some centres undefined): 1.62% (inactive); for `Nc1c(NCCc2ccccc2)c2ccccc2oc1=O`: 67.9% (active).
In the case of `NS(=O)(=O)c1cccc(NC(=O)CN2CCCc3ccccc32)c1`, the activation was 3.96% (inactive).
For `O=C(CSc1nc2ccccc2[nH]1)N/N=C/C=C\c1ccccc1[N+](=O)[O-]`, the activation was 26.7% (inactive).
Consider `CCOCCCNC(=O)C(NC(=O)CNC(=O)c1ccccc1)c1ccc(C)cc1` (centres undefined), for which the activation is 0.56% (inactive).
As to `Cn1c(SCC(=O)c2ccccc2)ncc(C(=O)Nc2ccc(F)cc2)c1=O`, the activation was 98.3% (active).
`CN(C)S(=O)(=O)c1ccc2oc(SCC(=O)Nc3ccccc3F)nc2c1`: the activation is 10.3% (inactive).
With `CC(NC(=O)CN(C)S(=O)(=O)c1ccc(F)cc1)C1CC2CCC1C2` (centres undefined) the figure was -0.07% (inactive).
In the case of `CN1c2ccc([N+](=O)[O-])cc2C(C)(C)C12C=Cc1cc(C(=O)O)ccc1O2` (centres undefined), the activation was 0.9% (inactive).
With `COc1cc(/C=N\NC(=O)c2nonc2N)c(OC)cc1Br` the figure was 15.2% (inactive); with `Cn1nnnc1SCC(=O)Nc1nc2ccccc2s1`, 50.3% (active); with `CCC1(c2ccccc2)NC(=O)N(CC(=O)Nc2ccccc2C(=O)NC2CCCC2)C1=O` (centres undefined), 1.57% (inactive).
Consider `O=C(Nc1cccnc1)c1ccc2c(c1)OCO2`, for which the activation was 51.4% (active).
In the case of `Cc1ccc(/C=C(\C#N)C(=O)Nc2cccc3ncccc23)o1`, the activation is 7% (inactive).
Take `CN1C(=O)/C(=C\c2ccc(-c3ccccc3)o2)SC1=S`: the activation was 6.56% (inactive).
With `Fc1ccc(NC(=S)N2CCc3[nH]c4ccccc4c3C2)cc1`, the activation is 5.41% (inactive).
On to `CC1Cc2ccccc2N1CC(=O)Nc1ccc2c(c1)OC(F)(F)O2` (centres undefined), for which the activation was 61.4% (active).
Turning to `CCc1nn(-c2cc(Oc3cccc4ccccc34)nc(-c3ccccc3)n2)c(N)c1C#N`, the activation is 10.9% (inactive).
On to `O=C(Nc1ccnc(-c2ccncc2)n1)c1cccs1`, for which the activation was 55.7% (active).
As for `COc1ccc(C(=O)NCC2CCCCC2)cc1S(=O)(=O)N1CCCC1`, the activation was 0.47% (inactive).
Regarding `CC(C)C[C@H](CO)Nc1nc(N(C)c2cccc(Cl)c2)c2ncn(C(C)C)c2n1`, the activation was 14.5% (inactive).
With `Cn1nc(C(F)(F)F)c2cc(C(=O)N3CCOCC3)sc21` the figure was -0.43% (inactive).
Regarding `COc1ccc(C(C(=O)NCc2ccccc2)N(Cc2cccs2)C(=O)c2cnccn2)cc1` (centres undefined), the activation is -1.35% (inactive).
The same measure for `COCCN(Cc1cc2cc3c(cc2nc1Cl)OCO3)C(=O)c1cccc(C)c1`: 11.9% (inactive); for `COc1ccccc1-c1cnn2c(N3CCOCC3)cc(C)nc12`: 34.4% (inactive).
As for `Cc1ccc(C(=O)OC2=CC(=O)CC(C)(C)C2)cc1`, the activation is 3.37% (inactive).
Regarding `O=C(COC(=O)c1ccco1)Nc1ccc(Cl)cn1`, the activation was 10.9% (inactive).
Turning to `CCOc1ccc(N(CC(=O)NCCc2ccc(F)cc2)S(=O)(=O)c2ccccc2)cc1`, the activation was 0.85% (inactive).
For the compound `CC(NC(=O)COc1ccc(-c2ccccc2)cc1)C1CCCO1` (centres undefined), the activation was 19.8% (inactive).
